Assay results published in the supplement of paper PMC6555819.

Experiments:
Test in all cases: PBM binding z-score (relative to random genomic background probes); higher = stronger binding; sequences stand for … in GC…GCGATTGACAGCGTAGAATGAAGG
[1] = tested on: RARb homodimer (NR concentration 270 nM)
Summary of the method: (§1)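 Antibodies against each partner of ligand-free nuclear receptor dimers (one per run) detected binding on custom Agilent 4×180K protein-binding microarrays after 1 h incubation. The double-stranded probes had 34-nt variable regions carrying direct-repeat seeds, single-nucleotide variants, half-site ablations and random human genomic background sequences. Binding z-scores, from regression-normalized fluorescence, use the random background probes as reference.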

[2] = tested on: RARg:RXRa (NR concentration 270 nM, RXRa partner concentration 90 nM)
Summary of the method: as §1

[3] = tested on: RARg homodimer (NR concentration 270 nM)
Summary of the method: as §1

[4] = tested on: RXRa DBDmut IVT, anti-RXR (DBD mutation: RXRa K156A/R161A, NR concentration 90 nM)
Summary of the method: as §1

[5] = tested on: RXRa homodimer (NR concentration 180 nM)
Summary of the method: as §1

[6] = tested on: THRa:RXRa (NR concentration 90 nM, RXRa partner concentration 90 nM)
Summary of the method: as §1

[7] = tested on: THRa homodimer (NR concentration 90 nM)
Summary of the method: as §1

[8] = tested on: VDR homodimer (NR concentration 270 nM)
Summary of the method: as §1

Sequence	PBM binding z-score [1]	PBM binding z-score [2]	PBM binding z-score [3]	PBM binding z-score [4]	PBM binding z-score [5]	PBM binding z-score [6]	PBM binding z-score [7]	PBM binding z-score [8]
GCTGCTAGGTCAACTTATGGTCAGCTAAAGCTCG	3.76	5.26	5.44	1.75	3.1	3.33	1.45	0.364
CTTCGGAGGACAACAGGAGGTCAGAGCTGCCAGA	3.55	3.73	3.57	0.619	2.19	2.97	1.1	1.45
TCTGCTAGGTCAGCTGGTCAGCTAACGAGCTGCC	2.62	3.42	4.27	0.17	1.51	1.8	-0.216	-1.3
TTATATAGGTAAACAGGTGAAAGTCCGTAAGTTA	0.827	0.632	0.572	0.156	0.949	0.802	0.282	0.242
CCTAGCAGGCCAGGGTCACTGAAGCATTTCGCTT	2.95	3.32	2.91	0.172	3.86	3.07	1.02	1.19
TAGCCTCGGTCAGATCGGGCCAGTATACGCTATA	0.82	0.738	1.98	-1.02	-0.0826	2.41	-1.11	-1.63
GCTTACGGGTCTAAGGTTATAGCATGAATAGAAT	0.97	0.869	0.598	1.27	1.46	2.16	1.21	1.04
CTCGAGAGGTCGTGCTCAGGTGAGTATACCAAAC	2.12	4.24	2.53	2.74	3.82	4.08	1.06	1.49
ATCGAAAGGGCGAGGTGAGTATAGAGAAAGGGAA	1.45	1.48	1.58	-0.127	0.756	1.63	0.413	-0.029
CAAACTAAGTCACCGGAAGGTCAAAGTCCGCATG	4.37	5.3	3	1.01	3.92	3.26	1.51	2.19
CCTCGGAGGACAGAAGGTCAGAACTGTCCGCTTT	3.17	2.9	2.58	0.39	1.43	1.85	0.203	0.761
CCGACTGGGGCAGAAAGGTTTCCATACCATCCGG	0.129	-0.218	0.0471	-0.768	-0.284	-1.38	-0.951	-0.664
GGAACAAGGGCAAGTTGATAGCAGAGTTTGATGG	1.92	1.5	2.02	1.47	0.773	1.14	0.372	1.27
AGTCAAGGTTCATCTAGGTAACGTAAGATATGCT	2.09	3.09	2.93	4.77	3.54	3	0.474	5.03
CCAGACAGGTGAAAGGTACCTCAGTCTGGTACGC	0.251	0.666	0.394	-0.333	1.32	0.325	-0.329	-0.438
ACTATTAGTTGACTTAGGACAACCGATACGACGC	0.766	0.732	1.04	0.853	0.557	2.12	1.88	0.342
CCTACTGGGCCAAAAAGGTCATTGTTGCCGATAA	4.29	4.28	3.91	0.617	4.21	2.92	0.342	2.3
ACTATTAGCTGAGACGAGGGCAACCGATAGGTTG	1.27	0.452	0.667	0.345	0.587	0.992	0.251	0.999
TGTCAAAGTTCAAAGGAAACGTAAGTATCCACAC	3.37	5.07	5.18	3.95	4.12	1.62	-0.452	3.4

Sequence	PBM binding z-score [1]	PBM binding z-score [2]	PBM binding z-score [3]	PBM binding z-score [4]	PBM binding z-score [5]	PBM binding z-score [6]	PBM binding z-score [7]	PBM binding z-score [8]
ACTATTAGTTGACTTAGGGAAACCGATACGACGC	-0.158	0.158	0.385	0.822	0.147	0.625	0.155	0.262
TCTGCTAGGTCAGTTGGTCAGTTAACGAGCTGCC	2.57	2.69	3.81	0.618	0.575	1.34	0.247	-0.347
CCTACTGAGCCAAAAAGGTCATTGATGCCGATAA	4.22	4.3	4.1	1.49	5.03	2.86	1.05	2.73
TCTATTAGTTGAAGGGCAACGGACGAGTCCGTTT	1.19	0.697	0.572	1.53	0.756	0.343	0.0596	1.98
TCGAGTAGGTTAGGGGCATTCAAAATGGCGTCGA	0.918	0.367	0.48	0.614	0.622	1.06	0.276	1.43
TCTTGTAAATCAATAGAGGTTAAGAAAGTGCGCT	1.42	0.907	0.577	1.23	1.46	1.56	0.0458	0.639
TGAATGACGTTATAAGATCAGGGAACGTTGCAAA	-0.513	0.43	0.292	-0.941	0.24	-0.021	-0.323	-0.203
TCAGACAGGTGGAGGTAACTCAGGTACGCAGTCG	0.41	-0.00603	-0.245	0.723	0.574	1.48	0.639	-0.21
TCTGCTAGGTCAGTAGGTCAGCTAACGAGCTGCC	3.94	4.77	4.67	0.677	2.36	1.93	0.157	-0.0493
ATACCAAGGTGATCTTGAGGTCGTTGATACTAAC	1.9	2.62	1.12	1.19	2.04	3.66	2.9	3.21
TGACCAAGGTGAGCTGAGGTCGTTGATCCAACTC	1.63	1.46	1.17	-0.41	1.52	4.69	1.8	1.7
AGAATGAGGTTATACGTAGATCAGGGATGAAAGT	1.04	1.74	1.27	1.92	2.47	2.23	0.607	0.865
CGAACTAGGTCAGAACAGGACAGAGAAGGATGAT	1.89	2.45	3.27	0.331	1.2	3.39	0.271	0.244
CCTAGTGGGCCATCAGGTCATTGATATCAACGTT	2.68	2.11	1.92	0.53	1.45	3.13	2.59	1.43
AATATAGGGTCATCGTAGGCCAGAGTACGCACAG	3.83	5.9	5.5	3.83	6.83	4.67	2.3	3.76
ATCGAAGGGTCGAGGTGAGTATAGAGAAAGGGAA	1.75	2.29	2.48	0.466	2.29	2.17	0.731	0.278
AGTCAAAGTTCATGACGAGGTAACGTAAAGCACG	3.83	6.13	5.76	4.29	4.9	4.23	1.02	4.11
ACAGACAGGTGACGAAGGTAACTCAGGCTATCAT	0.451	0.549	0.697	-0.564	0.578	1.03	0.0235	-0.374
GCCTGTAGATCAAGGTTAAGAAAGACTAAGCTAA	0.243	0.329	0.0689	0.0892	0.822	1.14	-0.419	-0.568

Sequence	PBM binding z-score [1]	PBM binding z-score [2]	PBM binding z-score [3]	PBM binding z-score [4]	PBM binding z-score [5]	PBM binding z-score [6]	PBM binding z-score [7]	PBM binding z-score [8]
CAGACTAGGTCACAGAGGTCAAAGTCCGTGCGTA	5.42	7.17	7.46	3.41	7.88	4.6	2.91	7.08
GCGACTGGGGCAAAGCAGGTTATCATAAGGTTGG	0.97	0.559	0.655	-0.0158	0.368	2.9	0.0261	-0.46
CCAGACAGATGAGAAGGTAACTCAGCCTCGATTA	-0.0918	0.0576	0.416	0.092	0.0859	0.0683	0.259	0.296
CCGACTGGGGGAGAAAGGTTACCATACCATCCGG	2.12	2.37	1.74	-0.115	2.39	1.84	0.416	0.562
TCTCGGAGGACACGGAAGGTCAGAGCTCGACATC	3.98	3.49	4.48	0.816	2.31	3.45	1.37	1.01
CCGACTGGGGCAGAAGGTTACCATAAGCCAGCCC	1.53	1.14	0.806	-0.593	1.04	0.31	-0.571	0.083
CGAACTAGGTCAGAACAGGACCGTGAAGGATGAT	1.66	2.43	3.01	0.494	1.17	1.56	-0.264	-0.342
CCTTACGGGTCACGAGGTTATGGCACGACGAGCG	3.8	6.05	5.55	1.3	6.91	3.72	1.19	1.71
ACTATTTGTTGACTTAGGGCAACCGATACGACGC	1.01	0.754	1.08	0.742	0.588	1.12	0.816	0.486
CGAACTAGGTCAAGGACAGGGAATCTCCGCACGC	3.19	4.09	5.13	1.35	2.84	3.13	2.25	0.294
GGAACGACGGCAAGTTGATAGCAGAGTTTGATGG	-0.7	-0.136	-0.0502	-0.124	-0.0735	-0.769	-1.02	-0.205
CGTCCAAGGTCAAAGGTCAGAGAAGAGATGACGG	5.36	8.94	8.33	3.99	10.6	4.84	2.39	3.54
CCTCCTGGGCCAAAAAGGTCATTGATGCCGATAA	4.4	4.5	3.91	0.197	4.5	3.12	0.604	2.38
CCGACTGAGGCAAAGGTTACCATACTCAGTACGA	1.76	1.73	1.29	0.393	2.61	1.54	0.023	-0.216
TCTGCTAGGTCAGTTGGTCCGCTAACGAGCTGCC	2.05	1.98	2.93	0.518	0.727	0.962	-0.188	-0.485
AATACAGGGTCACTAGGCGAGAGTAGGTACGAAT	3.24	5.21	5.18	2.87	5.73	3.48	1.41	2.82
AGTCAAAGTTCACTAGGTAACCTAAGATTCAGCT	3.75	5.2	5.66	4.32	4.04	2.46	0.759	4.29
TCTTGGAGGACACGAAGGTCAGAGCTTTCCAGAG	3.54	3.23	3.69	0.774	1.83	2.89	0.692	1.13
ACTCGGAGGACAAAGGTCAAAGCTACGCCAGTGA	5.02	7.08	6.07	1.75	6.78	4.03	0.972	2.28
